Laboratory results reported in PubChem BioAssay AID1159580 (chemical genetic matrix, 2015).
Out of some 5,500 compounds screened, about 2,000 (36%) were called active. Not shown: some 18% with an inconclusive outcome. Rule as the data show it: active = normalized growth mostly below about 0.91 (no sharp cut-off); inconclusive = no clear call, values can overlap the other calls; inactive = mostly above about 0.92. The list shows a part of the results.

Experiment: chemical genetic growth profiling, strain panel (AID 1159580);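 also: tested at 20 µM; growth read once vehicle control cultures reached saturation at 30 °C; 1 = growth at the plate median or of vehicle wells; lower values mean less growth of the strain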
Conditions: growth OD
[1] = S. cerevisiae deletion strains, locus YAL013W, strain DEP1, hits give low values

Measured: normalized growth

CCOC(=O)C12CC1/C(=N\O)c1ccccc1O2 (centres undefined)
inactive: [1] 0.998 | S. cerevisiae deletion strains, locus YAL040C, strain CLN3, hits give low values 1.05 | S. cerevisiae deletion strains, locus YCL061C, strain MRC1 (second series), hits give low values 0.995 | S. cerevisiae deletion strains, locus YER002W, strain NOP16, hits give low values 1.02 | S. cerevisiae deletion strains, locus YGR229C, strain SMI1, hits give low values 0.991 | S. cerevisiae deletion strains, locus YNL153C, strain GIM3, hits give low values 1.02 | S. cerevisiae deletion strains, locus YNL175C, strain NOP13, hits give low values 1.02 | S. cerevisiae deletion strains, locus YNL197C, strain WHI3, hits give low values 1.02 | S. cerevisiae deletion strains, locus YNL224C, strain SQS1, hits give low values 1 | S. cerevisiae deletion strains, locus YOR083W, strain WHI5 (second series), hits give low values 1.02

CCOC(=O)C1(O)Oc2cc(OC)cc(OC)c2C(=O)C1c1ccccc1 (centres undefined)
inactive: [1] 0.969 | S. cerevisiae deletion strains, locus YBR229C, strain ROT2, hits give low values 1.01 | S. cerevisiae deletion strains, locus YCL029C, strain bik1, hits give low values 0.996 | S. cerevisiae deletion strains, locus YDL035C, strain GPR1, hits give low values 0.984 | S. cerevisiae deletion strains, locus YDL074C, strain BRE1, hits give low values 0.947 | S. cerevisiae deletion strains, locus YDL101C, strain DUN1, hits give low values 1 | S. cerevisiae deletion strains, locus YDL134C, strain PPH21, hits give low values 0.986 | S. cerevisiae deletion strains, locus YDL185W, strain tfp1, hits give low values 1 | S. cerevisiae deletion strains, locus YDL192W, strain arf1, hits give low values 0.982 | S. cerevisiae deletion strains, locus YDR101C, strain arx1, hits give low values 0.984 | S. cerevisiae deletion strains, locus YDR162C, strain NBP2, hits give low values 1 | S. cerevisiae deletion strains, locus YDR318W, strain mcm21, hits give low values 0.979 | S. cerevisiae deletion strains, locus YDR388W, hits give low values 0.976 | S. cerevisiae deletion strains, locus YDR502C, strain sam2, hits give low values 0.932 | S. cerevisiae deletion strains, locus YEL061C, strain CIN8, hits give low values 0.996 | S. cerevisiae deletion strains, locus YER110C, hits give low values 0.977 | S. cerevisiae deletion strains, locus YER155C, strain BEM2, hits give low values 0.978 | S. cerevisiae deletion strains, locus YER167W, strain BCK2, hits give low values 1 | S. cerevisiae deletion strains, locus YGL078C, strain dbp3, hits give low values 0.993 | S. cerevisiae deletion strains, locus YGL086W, strain mad1, hits give low values 0.97 | S. cerevisiae deletion strains, locus YGL248W, strain PDE1, hits give low values 0.99 | S. cerevisiae deletion strains, locus YGR135W, strain pre9, hits give low values 0.925 | S. cerevisiae deletion strains, locus YGR252W, strain gcn5, hits give low values 0.815 | S. cerevisiae deletion strains, locus YHR079C, strain IRE1 (second series), hits give low values 0.974 | S. cerevisiae deletion strains, locus YHR094C, strain hxt1, hits give low values 0.981 | S. cerevisiae deletion strains, locus YHR129C, strain ARP1, hits give low values 0.993 | S. cerevisiae deletion strains, locus YHR200W, strain rpn10, hits give low values 0.959 | S. cerevisiae deletion strains, locus YIL066C, strain RNR3, hits give low values 1 | S. cerevisiae deletion strains, locus YIL073C, strain SPO22, hits give low values 0.968 | S. cerevisiae deletion strains, locus YIL125W, strain kgd1, hits give low values 0.989 | S. cerevisiae deletion strains, locus YIR030C, strain dcg1, hits give low values 0.983 | S. cerevisiae deletion strains, locus YJL095W, strain BCK1, hits give low values 0.97 | S. cerevisiae deletion strains, locus YJL134W, strain LCB3, hits give low values 1 | S. cerevisiae deletion strains, locus YJL168C, strain set2, hits give low values 0.977 | S. cerevisiae deletion strains, locus YJL187C, strain SWE1 (second series), hits give low values 0.971 | S. cerevisiae deletion strains, locus YJR043C, strain POL32, hits give low values 0.967 | S. cerevisiae deletion strains, locus YKL009W, strain mrt4, hits give low values 0.985 | S. cerevisiae deletion strains, locus YKL068W, hits give low values 1 | S. cerevisiae deletion strains, locus YKL085W, strain MDH1 (second series), hits give low values 1.01 | S. cerevisiae deletion strains, locus YKL085W, strain MDH1, hits give low values 1.01 | S. cerevisiae deletion strains, locus YKR001C, strain vps1, hits give low values 0.97 | S. cerevisiae deletion strains, locus YLR039C, strain RIC1, hits give low values 1.03 | S. cerevisiae deletion strains, locus YLR058C, strain SHM2, hits give low values 1 | S. cerevisiae deletion strains, locus YLR102C, strain apc9, hits give low values 0.976 | S. cerevisiae deletion strains, locus YLR262C, strain YPT6, hits give low values 1.03 | S. cerevisiae deletion strains, locus YLR268W, strain sec22, hits give low values 0.973 | S. cerevisiae deletion strains, locus YLR371W, strain rom2, hits give low values 0.997 | S. cerevisiae deletion strains, locus YLR418C, strain cdc73, hits give low values 0.906 | S. cerevisiae deletion strains, locus YML016C, strain PPZ1, hits give low values 0.998 | S. cerevisiae deletion strains, locus YML032C, strain rad52, hits give low values 0.97 | S. cerevisiae deletion strains, locus YML124C, strain tub3, hits give low values 0.977 | S. cerevisiae deletion strains, locus YMR078C, strain ctf18, hits give low values 0.979 | S. cerevisiae deletion strains, locus YMR223W, strain ubp8, hits give low values 0.951 | S. cerevisiae deletion strains, locus YMR263W, strain SAP30, hits give low values 0.987 | S. cerevisiae deletion strains, locus YMR307W, strain GAS1, hits give low values 0.979 | S. cerevisiae deletion strains, locus YNL067W, strain RPL9B, hits give low values 0.983 | S. cerevisiae deletion strains, locus YNL233W, strain BNI4, hits give low values 0.955 | S. cerevisiae deletion strains, locus YNL250W, strain rad50, hits give low values 0.979 | S. cerevisiae deletion strains, locus YNL271C, strain bni1, hits give low values 0.999 | S. cerevisiae deletion strains, locus YNL298W, strain CLA4, hits give low values 1.02 | S. cerevisiae deletion strains, locus YNL307C, strain MCK1, hits give low values 0.961 | S. cerevisiae deletion strains, locus YNL322C, strain KRE1, hits give low values 0.991 | S. cerevisiae deletion strains, locus YNR052C, strain pop2, hits give low values 0.989 | S. cerevisiae deletion strains, locus YOL006C, strain TOP1, hits give low values 0.893 | S. cerevisiae deletion strains, locus YOL012C, strain htz1 1.08 | S. cerevisiae deletion strains, locus YOL147C, strain pex11, hits give low values 0.973 | S. cerevisiae deletion strains, locus YOR061W, strain CKA2, hits give low values 1.01 | S. cerevisiae deletion strains, locus YOR069W, strain VPS5, hits give low values 0.999 | S. cerevisiae deletion strains, locus YOR136W, strain idh2, hits give low values 0.981 | S. cerevisiae deletion strains, locus YOR144C, strain elg1, hits give low values 0.988 | S. cerevisiae deletion strains, locus YOR184W, strain ser1, hits give low values 0.978 | S. cerevisiae deletion strains, locus YOR316C, strain cot1, hits give low values 0.98 | S. cerevisiae deletion strains, locus YPR119W, strain clb2, hits give low values 0.96 | S. cerevisiae deletion strains, locus YPR141C, strain kar3, hits give low values 0.99 | S. cerevisiae deletion strains, locus YPR163C, strain tif3, hits give low values 0.984 | S. cerevisiae deletion strains, locus YPR167C, strain met16, hits give low values 0.961 | S. cerevisiae deletion strains, strain wtn01, hits give low values 0.973 | S. cerevisiae strains, strain wild type, hits give low values 0.99
active: S. cerevisiae deletion strains, locus YBR021W, strain FUR4, hits give low values 0.837
